Screens: PubChem, Broad Institute
PAX8 reporter = inhibitors of PAX8 transcriptional activity in RMG-I cells. RMG-I TPO-luciferase reporter, SteadyGlo, 24 h. inhibition, % at 12.6 µM. hit rate 1.2% among 360,000;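 active means mean replicate inhibition at least 60% with every replicate also reaching 60%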;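 further: luciferase light reporting Pax8 driven TPO promoter activity; plate controls were median of neutral control wells for no effect and mitoxantrone controls for full effect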
Env fusion inh = inhibitors of HIV Env-mediated cell fusion. HeLa-JRFL Env/CEM21 cell fusion, luciferase. inhibition, % at 12.3 µM. hit rate 1.1% among 360,000;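 active means mean replicate inhibition score of at least 50 and every replicate individually at or above 50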;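 further: 0% = plate neutral controls and 100% = maraviroc near 300 nM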
EWS-Fli block = blocks EWS/Fli oncoprotein-driven transcription. A673 NR0B1-luciferase reporter, viability-normalised. inhibition, % at 12.6 µM. hit rate 0.67% among 350,000. AID 651661;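 active means mean inhibition of at least 50% after viability correction, with every replicate also passing that limit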;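 further: firefly luciferase signal divided by Alamar Blue viability fluorescence both relative to DMSO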
miR-122 sensor = inhibitors of miR-122 in Huh7 cells | activation (reporter increase), % at 12.5 µM | hit rate 0.3% among 340,000 | AID 602342 | Huh7 miR-122 Renilla luciferase sensor, 48 h; neutral wells = 0, positive control = 100;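 active means mean replicate activation score at least 90 and every replicate individually at or above 90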;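 further: higher luciferase means less miR-122 activity so hits act as miR-122 inhibitors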
C2C12 statin = protects C2C12 myotubes from simvastatin toxicity | ATP luminescence, 48 h; scaled: DMSO 0, geranylgeraniol control 100 | hit rate 0.78% among 330,000 | AID 602340 | rescue of ATP level, % at 7.49 µM;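 active means mean ATP rescue above about 67%, or every replicate alone reaching that limit, limit read from the data, passing the limit was not always enough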;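 further: myotubes were challenged with 10 µM simvastatin during compound exposure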
GSIS activator = primary screen for activators of insulin secretion dependent on glucose, INS-1E cells, GLuc reporter luminescence | INS-1E GLuc reporter insulin secretion, 2-3 h | activation, % at 16.6 µM | hit rate 0.61% among 370,000 | AID 743287;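 active means lowest replicate activation of at least 40%, so every replicate reaches that level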;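 further: 0% = median of neutral control wells and 100% = median of IBMX positive control wells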
Numbers without * were called inactive; [ ] = remark or other dose. Rows were chosen to be rich in hits. Some 3.1% of all compounds tested hit in one or more screens of this group.

What do the screens show for `NC1=C(Cl)C(=O)c2ccc(S(N)(=O)=O)cc2C1=O`?
PAX8 reporter: 121*; Env fusion inh: 63*; EWS-Fli block: 65*; miR-122 sensor: -3; C2C12 statin: -235; GSIS activator: -3

What do the screens show for `CCOC(=O)[C@@H]1[C@H]2COc3ccccc3[C@@H]2N2C(=O)N(c3cccc(Cl)c3)C(=O)[C@@]12C`?
PAX8 reporter: 10; Env fusion inh: 55*; EWS-Fli block: 9; miR-122 sensor: 3; C2C12 statin: 8; GSIS activator: -16

How did C[C@@H]1CCCCO[C@@H](CN(C)Cc2ccc3c(c2)OCO3)[C@@H](C)CN([C@H](C)CO)C(=O)c2cc(NC(=O)Nc3ccccc3)ccc2O1 do in these assays?
PAX8 reporter: -2; Env fusion inh: -17[16.7 µM]; EWS-Fli block: -12; miR-122 sensor: 2[16.7 µM]; GSIS activator: -31

How did COC(=O)c1ccc(C(=O)NC2CCCc3c2cnn3-c2ccc(C)c(C)c2)cc1 (configuration not stated) do in these assays?
PAX8 reporter: 19; Env fusion inh: 72*; miR-122 sensor: 4; C2C12 statin: -20; GSIS activator: -26

Results for C[C@@H]1CN([C@H](C)CO)C(=O)c2cc(NC(=O)c3ccncc3)ccc2O[C@@H](C)CCCCO[C@H]1CN(C)Cc1ccc(C(F)(F)F)cc1 ?
PAX8 reporter: 82*; Env fusion inh: 20[16.7 µM]; EWS-Fli block: inconclusive; miR-122 sensor: -7[16.7 µM]; C2C12 statin: 45; GSIS activator: -12

Results for Clc1ccc(CN2CCN(c3ncnc4scc(-c5cccs5)c34)CC2)cc1 ?
PAX8 reporter: 22; Env fusion inh: 66*; miR-122 sensor: -3; C2C12 statin: -8

What do the screens show for `COc1ccc(S(=O)(=O)N(C)C[C@@H]2OCCCC[C@H](C)Oc3ccc(NS(=O)(=O)c4ccc(C)cc4)cc3C(=O)N([C@H](C)CO)C[C@@H]2C)cc1`?
PAX8 reporter: 50; Env fusion inh: -31[16.7 µM]; EWS-Fli block: 14; miR-122 sensor: -1[16.7 µM]; C2C12 statin: 27; GSIS activator: -14

How did O=C(NCCSCc1ccccc1)c1ccc(C2SCC(=O)N2Cc2ccccc2)cc1 (configuration not stated) do in these assays?
Env fusion inh: 64*; miR-122 sensor: 6; C2C12 statin: 29

What do the screens show for `Cc1cccc(-c2noc(Cc3ccc(Cl)cc3)n2)c1`?
miR-122 sensor: -4; C2C12 statin: 121*

Results for Cc1noc(C)c1S(=O)(=O)Nc1ccc2c(c1)C(=O)N([C@H](C)CO)C[C@H](C)[C@H](CN(C)Cc1ccc(Oc3ccccc3)cc1)O2 ?
EWS-Fli block: 25; miR-122 sensor: -6[16.7 µM]; C2C12 statin: 21; GSIS activator: -3

Results for COc1ccccc1CCn1cnc(-c2cccc(F)c2)c1CC(C)C ?
PAX8 reporter: 11; Env fusion inh: -11; EWS-Fli block: 20; GSIS activator: 141*

Results for C[C@H]1CN([C@@H](C)CO)C(=O)c2cc(NC(=O)Nc3ccc4c(c3)OCO4)ccc2O[C@@H]1CN(C)S(C)(=O)=O ?
EWS-Fli block: -9; miR-122 sensor: -5[16.7 µM]; C2C12 statin: 5; GSIS activator: 2

How did CCNC(=S)N1CCN(c2ccccn2)CC1 do in these assays?
PAX8 reporter: -3; Env fusion inh: 18; EWS-Fli block: -7; GSIS activator: 0

Results for COc1cccc(-c2c(-c3cc(OC)cc(OC)c3)n(C)c3ccc(-c4cnc(OC)nc4)cc23)c1 ?
PAX8 reporter: 42; Env fusion inh: 21; EWS-Fli block: 29; miR-122 sensor: -4; C2C12 statin: -7; GSIS activator: -15

Results for CCC(C)c1ccc(NC(=S)NCc2cccs2)cc1 (configuration not stated) ?
Env fusion inh: -47; miR-122 sensor: 174*; C2C12 statin: -9; GSIS activator: -10

How did OC[C@@H]1[C@@H](c2ccc(C#Cc3ccccc3)cc2)[C@@H]2CN(Cc3ccccn3)CCCCN12 do in these assays?
GSIS activator: -20

How did CC1(Cc2ccc3c(c2)OCO3)C(=O)Nc2c(Cl)ccc(Cl)c21 (configuration not stated) do in these assays?
PAX8 reporter: 8; Env fusion inh: 20; EWS-Fli block: -11; miR-122 sensor: -5; C2C12 statin: 88*; GSIS activator: -22

Results for O=S(=O)(c1ccccc1F)N1CCCCN2[C@H](CO)[C@H](c3ccc(-c4ccncc4)cc3)[C@H]2C1 ?
PAX8 reporter: -8; EWS-Fli block: 12; miR-122 sensor: 6[16.7 µM]; GSIS activator: -7

How did CC[C@@]12C(=O)N(c3cccc(C)c3)C(=O)N1[C@H](c1ccc(Br)cc1)[C@@H]1C(=O)N(C(C)(C)C)C(=O)[C@@H]12 do in these assays?
PAX8 reporter: 19; Env fusion inh: 54; EWS-Fli block: -6; miR-122 sensor: -4; C2C12 statin: 6; GSIS activator: 5

How did CCc1ccc2[nH]c3nc(N/N=C/c4ccc(O)cc4O)nnc3c2c1 do in these assays?
PAX8 reporter: 105*; Env fusion inh: 40; EWS-Fli block: 39; C2C12 statin: 8; GSIS activator: 23

Results for COc1ccc(S(=O)(=O)N2C[C@H](O)COC[C@H]3O[C@@H](CC(=O)NCc4ccc(Cl)c(Cl)c4)CC[C@@H]32)cc1 ?
PAX8 reporter: 20; Env fusion inh: 13[16.7 µM]; EWS-Fli block: 13; miR-122 sensor: -3[16.7 µM]; C2C12 statin: -33; GSIS activator: -25

Results for O=c1cc(-c2ccccc2)cc(-c2ccccc2)n1CCO ?
PAX8 reporter: -18; Env fusion inh: -19; EWS-Fli block: -3; C2C12 statin: 10; GSIS activator: 36

How did Cc1noc(C)c1S(=O)(=O)Nc1ccc2c(c1)C(=O)N([C@@H](C)CO)C[C@@H](C)[C@@H](CN(C)S(=O)(=O)c1ccc(Cl)cc1)OCCCC[C@H](C)O2 do in these assays?
PAX8 reporter: 50; Env fusion inh: -40[16.7 µM]; EWS-Fli block: -2; miR-122 sensor: -1[16.7 µM]; C2C12 statin: 140*; GSIS activator: -4

How did O=S(=O)(NC1CC2CCC1C2)c1ccc2c(c1)OCCO2 (configuration not stated) do in these assays?
miR-122 sensor: 126*; C2C12 statin: 3

How did C[C@H]1CN([C@@H](C)CO)C(=O)c2cc(C#CCN(C)C)cnc2O[C@@H]1CN(C)C(=O)c1cnccn1 do in these assays?
PAX8 reporter: 8; EWS-Fli block: -3; miR-122 sensor: 30[16.7 µM]; C2C12 statin: 2; GSIS activator: 1

How did CCCC(=O)NC(=S)Nc1ccc(S(=O)(=O)Nc2ccc(OCC)cc2)cc1 do in these assays?
PAX8 reporter: -12; Env fusion inh: -6; miR-122 sensor: 181*; C2C12 statin: -21; GSIS activator: -32

What do the screens show for `COc1cccc(-c2ccc([C@@H]3[C@H](C#N)N(C(=O)Cc4ccccc4)[C@H]3CO)cc2)c1`?
PAX8 reporter: 12; Env fusion inh: 11[16.7 µM]; EWS-Fli block: -1; C2C12 statin: -47; GSIS activator: -14
